Here are results for ten molecules from PubChem BioAssay (NCI).

Some test systems named below: SR leukemia; RPMI-8226 leukemia; OVCAR-8 ovarian; OVCAR-5 ovarian; OVCAR-4 ovarian; SK-OV-3 ovarian; IGROV1 ovarian; OVCAR-3 ovarian; HS 578T breast; NCI/ADR-RES ovarian; T-47D breast; BT-549 breast; MDA-MB-435 melanoma; SW-620 colon; MCF7 breast; HCT-116 colon; HCC-2998 colon; KM12 colon.
Holding throughout (assay): NCI-60 one-dose screen, 48 h (100 = growth as untreated, 0 = no growth, -100 = all killed)
Conditions in all cases: 10 µM unless noted

About 83,000 compounds went through this panel and 20% of them were active in at least one assay; those are over-represented in the sample as a whole.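 Plates (96-well) were seeded with cells, treated with compound at one concentration, and incubated for 48 hours before percent growth was determined.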 Activity calls are given as the source filed them. How the source made its calls: active means growth percent below 10; inactive means the rest.

As for `C=C1C(=O)O[C@H]2[C@H]1CC/C(Cn1cc(Cn3ccc4cc(Cl)ccc43)nn1)=C\CC[C@@]1(C)O[C@@H]21`, the growth is -27% (active) in the assay on SR leukemia; -42.3% (active) with RPMI-8226 leukemia; -38.8% (active) with OVCAR-8 ovarian; 69.5% (inactive) in the assay on OVCAR-5 ovarian; 14.3% (inactive) in the assay on OVCAR-4 ovarian; 85.9% (inactive) in the assay with SK-OV-3 ovarian. Also, the growth with IGROV1 ovarian is 2.27% (active); in the assay on OVCAR-3 ovarian, -91.2% (active); with HS 578T breast it was 52.1% (inactive); in the assay on NCI/ADR-RES ovarian, 50.6% (inactive); in the assay with T-47D breast, -47.6% (active); with BT-549 breast, 22.8% (inactive). In addition, the growth in the assay with MDA-MB-435 melanoma is 1.14% (active); with SW-620 colon, -75.7% (active); with MCF7 breast, -77.5% (active); in the assay on HCT-116 colon, -91.5% (active); with HCC-2998 colon, 39.1% (inactive); with KM12 colon, 52% (inactive).

On to `COc1cc(OC)c(/C=C/C(=O)c2c(OC)cc(OC)cc2OC)c(OC)c1`, for which the growth in the assay with SR leukemia is -11.9% (active); with RPMI-8226 leukemia, -6.66% (active); in the assay on OVCAR-8 ovarian, 17.6% (inactive); in the assay on OVCAR-5 ovarian, 29.1% (inactive); with OVCAR-4 ovarian, 47.6% (inactive); in the assay on SK-OV-3 ovarian, 24.7% (inactive). The growth in the assay on IGROV1 ovarian was 30.1% (inactive); in the assay on OVCAR-3 ovarian it was 6.92% (active); in the assay with HS 578T breast it was 52.6% (inactive); in the assay with NCI/ADR-RES ovarian, 12.3% (inactive); in the assay with T-47D breast it was 13% (inactive); with BT-549 breast, 33.4% (inactive). Besides, the growth is -34.8% (active) with MDA-MB-435 melanoma; 8.71% (active) with SW-620 colon; 19.5% (inactive) in the assay on MCF7 breast; 8.7% (active) with HCT-116 colon; 30.3% (inactive) in the assay on HCC-2998 colon; 9.29% (active) in the assay with KM12 colon.

For `COc1ccc(/C(=C/c2ccc3ccccc3c2)c2nn[nH]n2)cc1OC`, the growth is 15% (inactive) in the assay on SR leukemia; 16.6% (inactive) in the assay on RPMI-8226 leukemia; 40.5% (inactive) in the assay with OVCAR-8 ovarian; 60% (inactive) in the assay on OVCAR-5 ovarian; 62.7% (inactive) with OVCAR-4 ovarian; 39% (inactive) in the assay with SK-OV-3 ovarian. The growth in the assay on IGROV1 ovarian was 48.7% (inactive); in the assay with OVCAR-3 ovarian it was -17.3% (active); in the assay on HS 578T breast, 36.5% (inactive); with NCI/ADR-RES ovarian, -15.4% (active); in the assay with T-47D breast, 36.1% (inactive); with BT-549 breast it was 40.3% (inactive). Besides, the growth is -41% (active) with MDA-MB-435 melanoma; 29.2% (inactive) in the assay on SW-620 colon; 52.3% (inactive) with MCF7 breast; 17.7% (inactive) with HCT-116 colon; 55.4% (inactive) in the assay on HCC-2998 colon; 24.5% (inactive) with KM12 colon.

As for `COc1ccc2nc3cc(Cl)ccc3c(N3CCN(c4nccc(NCc5ccccc5)n4)CC3)c2c1`, the growth with SR leukemia was 20.9% (inactive); in the assay on RPMI-8226 leukemia, 63.2% (inactive); in the assay with OVCAR-8 ovarian, 71.4% (inactive); in the assay on OVCAR-5 ovarian, 106% (inactive); with OVCAR-4 ovarian, 67.3% (inactive); in the assay with SK-OV-3 ovarian it was 98.1% (inactive). For the same molecule, the growth in the assay on IGROV1 ovarian is 92% (inactive); with OVCAR-3 ovarian it was 63.3% (inactive); in the assay on HS 578T breast, 83.3% (inactive); in the assay with NCI/ADR-RES ovarian it was 78.5% (inactive); in the assay on T-47D breast it was 41.8% (inactive); in the assay with BT-549 breast it was 27.5% (inactive). The growth with MDA-MB-435 melanoma is 73.9% (inactive); in the assay on SW-620 colon, 68% (inactive); with MCF7 breast, 24.6% (inactive); in the assay on HCT-116 colon, 25.8% (inactive); in the assay with HCC-2998 colon, 84.3% (inactive); in the assay on KM12 colon it was 77% (inactive).

On to `O=C(/C=C/c1ccc(Cl)cc1)/C=C/c1cc2ccccc2[nH]c1=O`, for which the growth was 1.79% (active) with SR leukemia; -22.2% (active) in the assay with RPMI-8226 leukemia; -11.5% (active) with OVCAR-8 ovarian; 128% (inactive) with OVCAR-5 ovarian; 84.1% (inactive) with OVCAR-4 ovarian; 99.9% (inactive) in the assay with SK-OV-3 ovarian. Besides, the growth was 78.8% (inactive) in the assay on IGROV1 ovarian; 15.9% (inactive) with OVCAR-3 ovarian; 91.2% (inactive) in the assay with HS 578T breast; 86% (inactive) in the assay on NCI/ADR-RES ovarian; 48.7% (inactive) with T-47D breast; 44.6% (inactive) with BT-549 breast. The growth in the assay with MDA-MB-435 melanoma is -1.71% (active); in the assay with SW-620 colon, 8.48% (active); in the assay on MCF7 breast, 5.22% (active); with HCT-116 colon, -55.7% (active); with HCC-2998 colon, 73% (inactive); in the assay with KM12 colon it was 28.3% (inactive).

Regarding `c1ccc(Sc2ncnc3ccccc23)cc1`, the growth was 25.5% (inactive) in the assay with SR leukemia; 20.9% (inactive) in the assay with RPMI-8226 leukemia; 82.1% (inactive) in the assay with OVCAR-8 ovarian; 98.4% (inactive) in the assay with OVCAR-5 ovarian; 76% (inactive) in the assay on OVCAR-4 ovarian; 112% (inactive) in the assay with SK-OV-3 ovarian. The growth was 77.9% (inactive) in the assay on IGROV1 ovarian; 71.2% (inactive) in the assay with OVCAR-3 ovarian; 77.9% (inactive) in the assay with HS 578T breast; 83.5% (inactive) with NCI/ADR-RES ovarian; 63.8% (inactive) with T-47D breast; 51.6% (inactive) in the assay with BT-549 breast. Further, the growth was 38.1% (inactive) in the assay with MDA-MB-435 melanoma; 84.9% (inactive) with SW-620 colon; 63.8% (inactive) with MCF7 breast; 72% (inactive) in the assay on HCT-116 colon; 107% (inactive) with HCC-2998 colon; 86.1% (inactive) with KM12 colon.

In the case of `COc1cc(-c2nc3ccccc3s2)ccc1NC(=O)COc1ccc(Cl)cc1`, the growth in the assay with SR leukemia is 83.6% (inactive); with RPMI-8226 leukemia, 63.5% (inactive); with OVCAR-8 ovarian it was -3.09% (active); in the assay with OVCAR-5 ovarian, 61.8% (inactive); in the assay on OVCAR-4 ovarian, 6.47% (active); in the assay with SK-OV-3 ovarian it was 87.1% (inactive). Also, the growth in the assay with IGROV1 ovarian is 24.6% (inactive); in the assay on OVCAR-3 ovarian it was 42.4% (inactive); in the assay on HS 578T breast, 44.7% (inactive); in the assay with NCI/ADR-RES ovarian it was 33.2% (inactive); in the assay with T-47D breast, 23% (inactive); in the assay with BT-549 breast, 87.6% (inactive). Also, the growth is 72% (inactive) with MDA-MB-435 melanoma; 87.6% (inactive) in the assay with SW-620 colon; 40.4% (inactive) with MCF7 breast; 44.9% (inactive) in the assay with HCT-116 colon; 85.1% (inactive) in the assay on HCC-2998 colon; 45.6% (inactive) in the assay on KM12 colon.

Regarding `O=C(CN1CCN(c2cc3c(cc2F)c(=O)c(C(=O)O)cn3C2CC2)CC1)Nc1cc(=O)[nH]c(=O)[nH]1`, the growth with SR leukemia is 102% (inactive); in the assay with RPMI-8226 leukemia, 108% (inactive); with OVCAR-8 ovarian, 101% (inactive); in the assay with OVCAR-5 ovarian it was 96.4% (inactive); in the assay on OVCAR-4 ovarian it was 113% (inactive); in the assay with SK-OV-3 ovarian it was 110% (inactive). The growth with IGROV1 ovarian is 96.4% (inactive); in the assay on OVCAR-3 ovarian, 113% (inactive); with HS 578T breast it was 95.6% (inactive); in the assay with NCI/ADR-RES ovarian it was 102% (inactive); in the assay with T-47D breast it was 103% (inactive); in the assay on BT-549 breast, 83.3% (inactive). Besides, the growth in the assay with MDA-MB-435 melanoma is 102% (inactive); with SW-620 colon, 95.4% (inactive); in the assay with MCF7 breast, 101% (inactive); with HCT-116 colon it was 91.2% (inactive); in the assay with HCC-2998 colon, 98.1% (inactive); with KM12 colon, 108% (inactive).

Consider `c1ccc2c(Nc3cccc4ccccc34)cccc2c1`, for which the growth in the assay on SR leukemia was 31.6% (inactive); in the assay with RPMI-8226 leukemia it was 68.3% (inactive); in the assay with OVCAR-8 ovarian it was 65.7% (inactive); with OVCAR-5 ovarian it was 103% (inactive); in the assay with OVCAR-4 ovarian it was 86% (inactive); in the assay with SK-OV-3 ovarian it was 59.5% (inactive). The growth in the assay with IGROV1 ovarian is 56.8% (inactive); in the assay with OVCAR-3 ovarian, 43.8% (inactive); in the assay on HS 578T breast, 62.6% (inactive); in the assay with NCI/ADR-RES ovarian, 29.8% (inactive); with T-47D breast, 65.2% (inactive); with BT-549 breast it was 62.8% (inactive). Also, the growth with MDA-MB-435 melanoma was -27.7% (active); with SW-620 colon, 19% (inactive); in the assay with MCF7 breast it was 43.9% (inactive); in the assay on HCT-116 colon, 30.3% (inactive); in the assay on HCC-2998 colon it was 78.4% (inactive); in the assay on KM12 colon it was 33.6% (inactive).

As to `CC(=O)OCC(=O)C1CCC=CC1OC(C)=O` (stereo not given), the growth in the assay with SR leukemia was 98.9% (inactive); with RPMI-8226 leukemia it was 100% (inactive); in the assay with OVCAR-8 ovarian, 97.2% (inactive); in the assay with OVCAR-5 ovarian, 104% (inactive); with OVCAR-4 ovarian, 94.4% (inactive); in the assay with SK-OV-3 ovarian it was 87.9% (inactive). Moreover, the growth is 102% (inactive) in the assay with IGROV1 ovarian; 107% (inactive) with OVCAR-3 ovarian; 110% (inactive) with HS 578T breast; 100% (inactive) in the assay with NCI/ADR-RES ovarian; 87.8% (inactive) in the assay with T-47D breast; 103% (inactive) in the assay on BT-549 breast. For the same molecule, the growth in the assay with MDA-MB-435 melanoma is 98.3% (inactive); in the assay with SW-620 colon, 111% (inactive); with MCF7 breast, 105% (inactive); in the assay with HCT-116 colon, 100% (inactive); with HCC-2998 colon it was 102% (inactive); with KM12 colon, 99.7% (inactive).
